# From the supplement of paper PMC4466140
# B1: unnamed (peptide)
# chain: VPPPMQPPPIESSNL
# Target: CaNbp2
# Assay: SPOT peptide array binding signal intensity (averaged, normalized) (arbitrary units (background-subtracted, floor 0; scale differs between SH3 domains)); higher = stronger binding of the SH3 domain to the peptide
# In short: (§1)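 Four yeast species supplied the SH3 domains, which were expressed as GST fusions in E. coli BL21(DE3) and purified on glutathione Sepharose. Incubation with cellulose membranes carrying synthetic 15-mer peptides, cysteines exchanged for serines, ran overnight at 4°C at 10 μg/ml in TBS-based blocking buffer. Binding signal is reported as normalized, background-subtracted spot intensity averaged over replicates, in arbitrary units not shared between domains.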
row,Binder,SPOT peptide array binding signal intensity
1,B1,172

# Target: CaRvs167
# Assay: as above
# In short: as §1
row,Binder,SPOT peptide array binding signal intensity
1,B1,12.5

# Target: CaRvs167-3
# Assay: as above
# In short: as §1
row,Binder,SPOT peptide array binding signal intensity
1,B1,1

# Target: CaSho1
# Assay: as above
# In short: as §1
row,Binder,SPOT peptide array binding signal intensity
1,B1,279

# Target: CaSla1-D1-D2
# Assay: as above
# In short: as §1
row,Binder,SPOT peptide array binding signal intensity
1,B1,168

# Target: CaSla1-D3
# Assay: as above
# In short: as §1
row,Binder,SPOT peptide array binding signal intensity
1,B1,249

# Target: ScAbp1
# Assay: as above
# In short: as §1
row,Binder,SPOT peptide array binding signal intensity
1,B1,≤ 0

# Target: ScBbc1
# Assay: as above
# In short: as §1
row,Binder,SPOT peptide array binding signal intensity
1,B1,≤ 0

# Target: ScBem1-D1
# Assay: as above
# In short: as §1
row,Binder,SPOT peptide array binding signal intensity
1,B1,≤ 0

# Target: ScBzz1-D1
# Assay: as above
# In short: as §1
row,Binder,SPOT peptide array binding signal intensity
1,B1,≤ 0

# Target: ScBzz1-D2
# Assay: as above
# In short: as §1
row,Binder,SPOT peptide array binding signal intensity
1,B1,2

# Target: ScCyk3
# Assay: as above
# In short: as §1
row,Binder,SPOT peptide array binding signal intensity
1,B1,5

# Target: ScFus1
# Assay: as above
# In short: as §1
row,Binder,SPOT peptide array binding signal intensity
1,B1,328

# Target: ScHof1
# Assay: as above
# In short: as §1
row,Binder,SPOT peptide array binding signal intensity
1,B1,≤ 0

# Target: ScHse1
# Assay: as above
# In short: as §1
row,Binder,SPOT peptide array binding signal intensity
1,B1,65

# Target: ScLsb1
# Assay: as above
# In short: as §1
row,Binder,SPOT peptide array binding signal intensity
1,B1,0.25

# Target: ScLsb2
# Assay: as above
# In short: as §1
row,Binder,SPOT peptide array binding signal intensity
1,B1,≤ 0

# Target: ScLsb3
# Assay: as above
# In short: as §1
row,Binder,SPOT peptide array binding signal intensity
1,B1,≤ 0

# Target: ScLsb4
# Assay: as above
# In short: as §1
row,Binder,SPOT peptide array binding signal intensity
1,B1,9

# Target: ScMyo3
# Assay: as above
# In short: as §1
row,Binder,SPOT peptide array binding signal intensity
1,B1,854

# Target: ScMyo5
# Assay: as above
# In short: as §1
row,Binder,SPOT peptide array binding signal intensity
1,B1,502

# Target: ScNbp2
# Assay: as above
# In short: as §1
row,Binder,SPOT peptide array binding signal intensity
1,B1,206

# Target: ScPex13
# Assay: as above
# In short: as §1
row,Binder,SPOT peptide array binding signal intensity
1,B1,12.2

# Target: ScRvs167
# Assay: as above
# In short: as §1
row,Binder,SPOT peptide array binding signal intensity
1,B1,≤ 0

# Target: ScSho1
# Assay: as above
# In short: as §1
row,Binder,SPOT peptide array binding signal intensity
1,B1,324

# Target: ScSla1-D1-D2
# Assay: as above
# In short: as §1
row,Binder,SPOT peptide array binding signal intensity
1,B1,75.5

# Target: ScSla1-D3
# Assay: as above
# In short: as §1
row,Binder,SPOT peptide array binding signal intensity
1,B1,122

# Target: SpAbp1-D1
# Assay: as above
# In short: as §1
row,Binder,SPOT peptide array binding signal intensity
1,B1,≤ 0

# Target: SpBbc1
# Assay: as above
# In short: as §1
row,Binder,SPOT peptide array binding signal intensity
1,B1,≤ 0

# Target: SpBzz1-D1
# Assay: as above
# In short: as §1
row,Binder,SPOT peptide array binding signal intensity
1,B1,28.5

# Target: SpBzz1-D2
# Assay: as above
# In short: as §1
row,Binder,SPOT peptide array binding signal intensity
1,B1,≤ 0

# Target: SpCyk3
# Assay: as above
# In short: as §1
row,Binder,SPOT peptide array binding signal intensity
1,B1,6

# Target: SpHof1
# Assay: as above
# In short: as §1
row,Binder,SPOT peptide array binding signal intensity
1,B1,4.5

# Target: SpHof1-2
# Assay: as above
# In short: as §1
row,Binder,SPOT peptide array binding signal intensity
1,B1,1.5

# Target: SpHof1-3
# Assay: as above
# In short: as §1
row,Binder,SPOT peptide array binding signal intensity
1,B1,≤ 0

# Target: SpHse1
# Assay: as above
# In short: as §1
row,Binder,SPOT peptide array binding signal intensity
1,B1,163

# Target: SpLsb1
# Assay: as above
# In short: as §1
row,Binder,SPOT peptide array binding signal intensity
1,B1,≤ 0

# Target: SpLsb4
# Assay: as above
# In short: as §1
row,Binder,SPOT peptide array binding signal intensity
1,B1,61.5

# Target: SpMyo1
# Assay: as above
# In short: as §1
row,Binder,SPOT peptide array binding signal intensity
1,B1,957

# Target: SpNbp2
# Assay: as above
# In short: as §1
row,Binder,SPOT peptide array binding signal intensity
1,B1,46

# Target: SpPex13
# Assay: as above
# In short: as §1
row,Binder,SPOT peptide array binding signal intensity
1,B1,5

# Target: SpRvs167
# Assay: as above
# In short: as §1
row,Binder,SPOT peptide array binding signal intensity
1,B1,≤ 0

# Target: SpSla1-D1-D2
# Assay: as above
# In short: as §1
row,Binder,SPOT peptide array binding signal intensity
1,B1,≤ 0

# Target: SpSla1-D3
# Assay: as above
# In short: as §1
row,Binder,SPOT peptide array binding signal intensity
1,B1,138
